Source: PubChem BioAssay AID1159580 (chemical genetic matrix, 2015)
Hit rate of the full screen: of about 5,500 compounds, about 2,000 (36%) were called active. Another 18% or so got no clear call; they are omitted. Rule as the data show it: active = normalized growth mostly below about 0.91 (no sharp cut-off); inconclusive = no clear call, values can overlap the other calls; inactive = mostly above about 0.92. This is one part of the list.

Assay: chemical genetic growth profiling, strain panel (AID 1159580);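 also: tested at 20 µM; growth read once vehicle control cultures reached saturation at 30 °C; 1 = growth at the plate median or of vehicle wells; lower values mean less growth of the strain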
Conditions: S. cerevisiae deletion strains, growth OD

Measured: normalized growth

CC(C)CCCC(C)N (configuration not stated)
inactive: locus YAL021C, strain ccr4, stronger effect = lower value 1.03 | locus YAL026C, strain drs2, stronger effect = lower value 1.02 | locus YAL030W, strain snc1, stronger effect = lower value 1.02 | locus YBL061C, strain skt5, stronger effect = lower value 1.02 | locus YBR009C, strain hhf1, stronger effect = lower value 1.02 | locus YBR023C, strain chs3, stronger effect = lower value 1.03 | locus YBR171W, strain sec66, stronger effect = lower value 1.05 | locus YBR231C, strain swc5, stronger effect = lower value 1.02 | locus YBR279W, strain paf1, stronger effect = lower value 1.02 | locus YCL011C, strain gbp2, stronger effect = lower value 1.04 | locus YCL016C, strain dcc1, stronger effect = lower value 1.02 | locus YCL061C, strain MRC1, stronger effect = lower value 1.01 | locus YCL069W, strain vba3, stronger effect = lower value 1.03 | locus YCR088W, strain abp1, stronger effect = lower value 1.03 | locus YDL005C, strain med2, stronger effect = lower value 1.04 | locus YDL040C, strain nat1, stronger effect = lower value 1.02 | locus YDR001C, strain nth1, stronger effect = lower value 1.02 | locus YDR069C, strain doa4, stronger effect = lower value 1.04 | locus YDR137W, strain rgp1, stronger effect = lower value 0.99 | locus YDR159W, strain sac3, stronger effect = lower value 0.97 | locus YDR195W, strain ref2 1.03 | locus YDR297W, strain sur2, stronger effect = lower value 1.02 | locus YDR334W, strain swr1, stronger effect = lower value 1.03 | locus YDR335W, strain msn5, stronger effect = lower value 1.04 | locus YDR392W, strain spt3, stronger effect = lower value 0.963 | locus YEL003W, strain gim4, stronger effect = lower value 1.02 | locus YEL037C, strain rad23, stronger effect = lower value 1.04 | locus YEL061C, strain CIN8 (second series), stronger effect = lower value 1.01 | locus YER015W, strain faa2, stronger effect = lower value 1.02 | locus YER016W, strain bim1, stronger effect = lower value 1.05 | locus YER111C, strain swi4, stronger effect = lower value 1.04 | locus YER155C, strain BEM2 (second series), stronger effect = lower value 1.03 | locus YFR010W, strain ubp6, stronger effect = lower value 1.01 | locus YGL167C, strain pmr1, stronger effect = lower value 1.03 | locus YGL173C, strain kem1, stronger effect = lower value 1.01 | locus YGL227W, strain vid30, stronger effect = lower value 1.04 | locus YGL240W, strain doc1, stronger effect = lower value 0.983 | locus YGL253W, strain hxk2, stronger effect = lower value 1.04 | locus YHR013C, strain ard1, stronger effect = lower value 1.03 | locus YHR027C, strain rpn1, stronger effect = lower value 1.02 | locus YHR142W, strain chs7, stronger effect = lower value 1.05 | locus YJL092W, strain hpr5, stronger effect = lower value 1.02 | locus YJL095W, strain BCK1 (second series), stronger effect = lower value 1.03 | locus YJL115W, strain asf1, stronger effect = lower value 1.03 | locus YJL129C, strain trk1, stronger effect = lower value 1.04 | locus YJL154C, strain vps35, stronger effect = lower value 1.03 | locus YJL164C, strain tpk1, stronger effect = lower value 1.03 | locus YJL166W, strain qcr8, stronger effect = lower value 1.02 | locus YJL187C, strain SWE1, stronger effect = lower value 1.02 | locus YKL160W, strain elf1, stronger effect = lower value 1.03 | locus YKR026C, strain gcn3, stronger effect = lower value 1.02 | locus YKR091W, strain srl3, stronger effect = lower value 1.01 | locus YLL001W, strain dnm1, stronger effect = lower value 1 | locus YLL026W, stronger effect = lower value 1.01 | locus YLL041C, strain sdh2, stronger effect = lower value 1.03 | locus YLR027C, strain aat2, stronger effect = lower value 1.03 | locus YLR221C, strain rsa3, stronger effect = lower value 1.01 | locus YLR258W, strain gsy2, stronger effect = lower value 1.01 | locus YLR262C, strain YPT6 (second series), stronger effect = lower value 0.999 | locus YLR320W, strain mms22, stronger effect = lower value 0.977 | locus YLR342W, strain FKS1, stronger effect = lower value 1.03 | locus YLR357W, strain rsc2, stronger effect = lower value 1.06 | locus YLR370C, strain arc18, stronger effect = lower value 1.03 | locus YLR384C, strain iki3, stronger effect = lower value 1.03 | locus YML120C, strain ndi1, stronger effect = lower value 1.02 | locus YMR058W, strain fet3, stronger effect = lower value 1.01 | locus YMR125W, strain sto1, stronger effect = lower value 1.04 | locus YMR129W, stronger effect = lower value 1.02 | locus YMR205C, strain PFK2, stronger effect = lower value 1.01 | locus YMR231W, strain pep5, stronger effect = lower value 1.03 | locus YNL071W, strain lat1, stronger effect = lower value 1.03 | locus YNL209W, strain ssb2, stronger effect = lower value 1.03 | locus YNL248C, strain rpa49, stronger effect = lower value 1.07 | locus YNL322C, strain KRE1 (second series), stronger effect = lower value 1.04 | locus YNR049C, strain mso1, stronger effect = lower value 1.03 | locus YOR001W, strain rrp6, stronger effect = lower value 1.02 | locus YOR070C, strain gyp1, stronger effect = lower value 1.02 | locus YOR080W, strain dia2, stronger effect = lower value 1.03 | locus YOR083W, strain WHI5, stronger effect = lower value 0.968 | locus YOR106W, strain vam3, stronger effect = lower value 1.04 | locus YOR265W, strain rbl2, stronger effect = lower value 1.02 | locus YOR270C, strain vph1, stronger effect = lower value 1.14 | locus YOR290C, strain snf2, stronger effect = lower value 1.03 | locus YPL051W, strain arl3, stronger effect = lower value 1.02 | locus YPL078C, strain atp4, stronger effect = lower value 1.04 | locus YPL106C, strain sse1, stronger effect = lower value 1.05 | locus YPL240C, strain hsp82, stronger effect = lower value 1.03
